Measurements taken from the supplement of paper PMC6555819.

What was measured:
Experiment in all cases: PBM binding z-score (relative to random genomic background probes); higher = stronger binding; sequences stand for … in GC…GCGATTGACAGCGTAGAATGAAGG
[1] = test system: FXR:RXRa (NR concentration 270 nM, RXRa partner concentration 90 nM)
Outline: (§1)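 Each nuclear receptor dimer, without ligand, was incubated for 1 h on custom Agilent 4×180K protein-binding microarrays. Binding was detected with antibodies against each partner (one per run), and scanned fluorescence was regression-normalized. The binding z-scores are referenced to random human genomic background probes.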

[2] = test system: LXRa:RXRa (NR concentration 270 nM, RXRa partner concentration 90 nM)
Outline: as §1

[3] = test system: LXRa homodimer (NR concentration 270 nM)
Outline: as §1

[4] = test system: LXRb:RXRa (NR concentration 270 nM, RXRa partner concentration 90 nM)
Outline: as §1

[5] = test system: LXRb homodimer (NR concentration 270 nM)
Outline: as §1

[6] = test system: PPARa:RXRa (NR concentration 270 nM, RXRa partner concentration 90 nM)
Outline: as §1

[7] = test system: PPARg:RXRa (NR concentration 180 nM, RXRa partner concentration 90 nM)
Outline: as §1

[8] = test system: PPARg:RXRa 270nM:90nM, anti-RXR (NR concentration 270 nM, RXRa partner concentration 90 nM)
Outline: as §1

[9] = test system: PPARg:RXRa 30nM:10nM, anti-RXR (NR concentration 30 nM, RXRa partner concentration 10 nM)
Outline: as §1

[10] = test system: PPARg:RXRa 90nM:30nM, anti-RXR (NR concentration 90 nM, RXRa partner concentration 30 nM)
Outline: as §1

[11] = test system: PPARg:RXRa DBDmut IVT, anti-RXR (DBD mutation: RXRa K156A/R161A, NR concentration 270 nM, RXRa partner concentration 90 nM)
Outline: as §1

[12] = test system: PPARg:RXRa IVT, anti-PPARg (NR concentration 270 nM, RXRa partner concentration 90 nM)
Outline: as §1

[13] = test system: PPARg DBDmut IVT, anti-PPARg (DBD mutation: PPARg1 K132A/R137A, NR concentration 270 nM)
Outline: as §1

[14] = test system: PPARg homodimer (NR concentration 180 nM)
Outline: as §1

[15] = test system: PXR:RXRa (NR concentration 270 nM, RXRa partner concentration 90 nM)
Outline: as §1

[16] = test system: PXR homodimer (NR concentration 270 nM)
Outline: as §1

[17] = test system: RARa:RXR (NR concentration 270 nM, RXRa partner concentration 90 nM)
Outline: as §1

[18] = test system: RARa homodimer (NR concentration 270 nM)
Outline: as §1

[19] = test system: RARb:RXRa (NR concentration 270 nM, RXRa partner concentration 90 nM)
Outline: as §1

Sequence	PBM binding z-score [1]	PBM binding z-score [2]	PBM binding z-score [3]	PBM binding z-score [4]	PBM binding z-score [5]	PBM binding z-score [6]	PBM binding z-score [7]	PBM binding z-score [8]	PBM binding z-score [9]	PBM binding z-score [10]	PBM binding z-score [11]	PBM binding z-score [12]	PBM binding z-score [13]	PBM binding z-score [14]	PBM binding z-score [15]	PBM binding z-score [16]	PBM binding z-score [17]	PBM binding z-score [18]	PBM binding z-score [19]
ATATGAAGGTTAGGGTCATTCAGAAAGTAGGGAA	5.27	4.18	1.26	4.52	1.7	5.23	4	4.02	1.82	2.87	1.38	2.78	1.79	3.99	4.59	2.32	5.28	2.29	3.66
ATATGTAGGTTAGGGACATTCAGAAAGTAGGGAA	0.703	0.638	0.29	0.442	0.526	2.39	3.98	2.82	1.2	2.33	6.18	5.89	1.59	0.688	0.115	0.777	0.618	1.69	1.04
CGAACTAGGTCAAAGGACAGTGATAGGCGACGTA	3.8	2.62	0.0431	1.64	-0.0452	5.27	10.2	8.27	8.49	9.35	8.07	8.07	0.359	1.45	1.14	-0.148	2.05	0.153	3.95
ATATGTAGCTTAGGGTCATTCAGAAAGTAGGGAA	4.3	4.47	1.67	4.49	1.7	4.7	2.42	3.28	1.35	2.4	0.587	2.1	1.21	1.78	4.04	0.915	4.2	1.36	3.24
CGAACTAGGTCACCTGGACAGTGAAGAGGTTGGA	3.92	2.38	0.0453	1.79	-0.443	5	8.13	6.5	4.2	5.86	8.17	8.6	-0.299	1.42	1.46	0.15	2.53	-0.115	4.05
ATTTGTAGGTTAGGGTCATTCAGAAAGTAGGGAA	5.22	4.68	2.51	4.9	3.24	5.52	6.37	5.83	3.41	5.27	5.45	5.62	3.63	4.01	4.55	3.09	5.22	4.03	3.86
CGAACTAGCTCACCAGGACAGTGAAGAGGTTGGA	-0.472	-0.64	-0.125	-0.561	-0.585	-0.517	0.165	-0.517	-0.602	-0.751	0.166	-0.411	0.212	-0.0125	-0.706	-0.202	-0.594	-0.478	-0.409
CGAACTAGGTCAAAGGACAGCGAAAGGCGACGTA	4.22	2.78	-0.185	1.94	-0.366	5.76	10.8	8.88	9.93	10.3	8.31	8.46	0.805	1.59	1.22	-0.642	2.66	0.165	3.93
CGAACTAGGTCACCAGGCCAGTGAAGAGGTTGGA	4.08	2.41	-0.125	1.44	-0.76	5.2	8.64	7.15	4.02	6.44	8.23	8.8	0.89	2.25	1.18	-0.53	2.73	-0.334	4.22
ATATGTGGGTTAGGGTCATTCAGAAAGTAGGGAA	5.21	4.67	1.97	5.31	3.87	5.7	7.6	6.42	3.82	5.8	6.19	6.44	2.69	4.09	5.1	3.66	5.02	3.33	3.45
ATATGCAGGTTAGGGTCATTCAGAAAGTAGGGAA	4.84	4.25	0.906	4.2	0.909	5.12	4.09	4.1	1.99	3.4	2.72	3.16	1.24	2.85	4.28	1.51	4.9	1.16	3.4
CGAACTAGGTCAAAAGACAGTGAAAGGCGACGTA	3.09	2.03	-0.16	1.47	-0.191	4.46	8.06	7.08	5.52	7.26	7.84	7.79	0.23	0.576	0.624	-0.275	1.45	-0.196	3.17
ATATGTAGGTTAGGGTCTTTCAGAAAGTAGGGAA	1.38	0.75	0.422	1.37	1.11	3.21	4.93	3.87	1.72	3.03	6.29	6.62	2.64	2.25	0.93	1.06	1.2	1.44	0.945
ATATGTAGGTTAGGGTTATTCAGAAAGTAGGGAA	2.3	2.27	0.961	2.84	1.66	4.11	5.61	5.21	3.18	4.8	6.88	6.54	2.32	2.77	2.33	1.31	2.55	1.94	1.57
CGAACTAGGTCACCAGGACAGTGGAGAGGTTGGA	4.02	2.46	0.169	1.58	-0.484	5.13	8.7	7.06	4.41	6.57	8.2	8.98	4.11	2.37	1.37	-0.106	2.81	0.103	4.39
ATATGTAGGTTAGGGTCATCCAGAAAGTAGGGAA	5.11	4.21	1.16	4.31	1.44	5.62	8.03	6.66	4.94	6.67	6.49	6.96	3.77	6.33	4.46	1.88	5.12	2.64	3.55
CGAACTAGGTTACCAGGACAGTGAAGAGGTTGGA	-0.174	-0.0635	-0.296	-0.238	-0.499	2.53	3.94	3.65	0.924	2.52	6.94	6.73	2.08	0.829	-0.124	-0.211	0.296	-0.114	1.13
CGAACTAGATCAAAGGACAGTGAAAGGCGACGTA	-0.658	-0.667	-0.396	-0.5	-0.637	1.77	3.32	4.89	2.76	4.58	1.68	1.44	-0.617	0.388	-0.456	-0.201	-0.579	0.383	0.915
CGAACTAGGTCACCAGGAGAGTGAAGAGGTTGGA	3.86	2.33	-0.171	1.33	-0.287	4.87	8.26	6.73	4.58	6.24	8.2	8.65	3.69	2.38	1.22	-0.0382	2.45	-0.347	4.04
CGAACTAGGTCAAACGACAGTGAAAGGCGACGTA	4.81	2.87	0.0143	2.12	0.102	5.14	8.27	6.9	5.2	7.3	8.02	8.26	0.569	1.9	1.19	-0.315	2.13	0.265	3.7
ACATGTAGGTTAGGGTCATTCAGAAAGTAGGGAA	5.38	4.23	1.48	4.58	1.99	5.48	6.68	5.77	3.37	5.57	5.77	5.83	3.59	3.84	4.47	2.63	5.07	1.97	3.61
CGAACTAGGTCACCAGGACAGTGATGAGGTTGGA	3.92	2.37	0.0863	1.49	-0.567	4.96	8.57	6.62	4.75	6.58	7.98	8.61	0.614	2.34	1.5	0.423	2.69	0.546	4.16
CGAACAAGGTCAAAGGACAGTGAAAGGCGACGTA	7.69	5.16	0.368	4.24	0.892	6.01	7.72	6.93	4.75	6.72	3.85	5.39	1.79	2.54	4	0.956	4.62	0.893	4.98
CGAACTATGTCAAAGGACAGTGAAAGGCGACGTA	0.0509	0.00479	-0.268	-0.115	-0.346	2.68	5.1	5.42	4.42	5.74	3.02	3.26	0.207	0.527	-0.558	-0.587	-0.379	-0.181	1.45
CGAACTAGGTCACCAGGACATTGAAGAGGTTGGA	4.15	2.68	0.557	1.82	-0.284	5.35	8.44	7.05	4.88	6.35	7.89	8.55	0.336	1.53	1.66	0.175	2.53	0.511	4.21
CGAACTAGGTCTCCAGGACAGTGAAGAGGTTGGA	-0.128	-0.769	-0.494	-0.832	-1.01	0.539	0.908	0.999	-0.187	0.153	4.77	4.03	-0.626	0.0186	-0.409	-0.39	-0.238	-0.356	0.216
ATATGTAGGTTAGTGTCATTCAGAAAGTAGGGAA	1	1.03	0.483	1.41	0.974	3.21	4.15	3.57	1.5	2.8	6.62	6.21	2.47	1.86	1.09	0.763	1.32	2.19	1.4
ATATGTAGTTTAGGGTCATTCAGAAAGTAGGGAA	5.21	4.46	1.76	4.87	2.03	5.14	3.26	3.61	1.72	2.87	1.43	2.8	1.5	2.89	4.68	1.83	5.48	1.75	3.42
ATGTGTAGGTTAGGGTCATTCAGAAAGTAGGGAA	5.11	4.15	1.8	4.76	2.68	5.13	4.57	4.47	2.37	3.65	2.92	3.98	1.73	3.73	4.68	3.2	5.25	2.44	3.87
ATATGTAGGTTAGGTTCATTCAGAAAGTAGGGAA	1.59	2.28	0.871	2.34	1.28	4.1	4.93	4.37	2.49	4.03	6.23	5.61	2.4	1.77	2.89	2.26	2.24	1.68	1.5
